High-throughput results as filed in PubChem BioAssay.
Hits are enriched below; roughly 21% of the tested compounds scored in any of these assays.
Pf growth 48h – inhibits P. falciparum growth in the first generation, 48 h; P. falciparum luciferase growth in erythrocytes, 48 h; Potency, µM (series often up to 28.7 µM), without a hit: top-dose activity change, negative = inhibition, actives largely listed as inhibitors; 310,000 compounds, 5.9% hits; note: potency is the fitted concentration of half-maximal effect; % is set by controls: 0 for no effect and ±100 for the full control effect
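Firefly luciferase activity from engineered P. falciparum reports growth; inhibitors lower the luminescent signal. Cultures contained 2% hematocrit erythrocytes at 0.1% final parasitemia.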
SARS PLP yeast – inhibitors of SARS-CoV papain-like protease in yeast; Potency, µM (top dose mostly 32.9 µM), for the others: top-dose activity, positive = growth rescue, usual class: activators; S. cerevisiae expressing SARS-CoV PLpro, growth rescue; 330,000 compounds, 0.19% hits; calls by dose curve; note: potency is the fitted concentration of half-maximal effect; 0% is about no effect; nearly all actives have a fitted effect of over 55% in size
Pf growth 96h – inhibits malaria parasite growth, 96 h. P. falciparum luciferase reporter growth, 96 h. Potency, µM (doses to about 28.7 µM), for the others: at the top dose activity change, negative = inhibition, actives largely listed as inhibitors. 320,000 compounds, 6.9% hits. AID 504834; note: potency is the fitted concentration of half-maximal effect; % is set by controls: 0 for no effect and ±100 for the full control effect
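Readout is luminescence from an integrated firefly luciferase in P. falciparum. Red cells, 2% hematocrit and 0.05% parasitemia final, were cultured with compound through two parasite generations (96 hours) at 37 C, 5% CO2.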
NS1 function inh – blocks influenza NS1 protein function; Potency, µM (series often up to 46.1 µM), for the others: at the top dose activity, positive = more growth; 270,000 compounds, 0.4% hits; calls by dose curve; note: potency is the fitted concentration of half-maximal effect; actives are rising curves; nearly all actives have a fitted effect of over 50% in size
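Read-out: OD600 growth recovery of NS1-expressing budding yeast. Cells grown overnight at 30C in -URA glucose medium, washed, resuspended and diluted 1:100 in 2% galactose assay medium, pH 6.0. Same strain lacking NS1 served as positive control.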
Shiga toxin inh – blocks Shiga toxin action in Vero cells; inhibition, % at 38.7 µM; AID 2315; Vero cells, Shiga toxin protein synthesis inhibition reporter; 290,000 compounds, 9.2% hits; in the data active = inhibition mostly above about 28%, no sharp cut-off; inactive = mostly below about 43%; note: 0% is about no effect
CHX counter – counter-screen hit for Shiga toxin inhibitors, cycloheximide | cell reporter, cycloheximide protein synthesis inhibition counterscreen | max response, % | 300,000 compounds, 12% hits | AID 2314; in the data active = max response mostly above about 13%, no sharp cut-off; inactive = mostly below about 14%; note: read at 38.3 µM for the half of the compounds with a filed dose; 0% is about no effect
Active calls of the source: *; ? = inconclusive; / = no result shown; [ ] = another dose, or the depositor's remark. Unless noted, calls come from the whole dose curve; as a rule, active = well fitted inhibition curve with a large enough effect; inconclusive = small, poorly fitted or top-dose-only effect, or another doubt; inactive = no such curve, though single readings can be large or run the other way.

SMILES	Pf growth 48h	SARS PLP yeast	Pf growth 96h	NS1 function inh	Shiga toxin inh	CHX counter
Clc1ccc(N=C2SCCS2)cc1	71%	-1%	12%	5%	76*	46*
C[C@]12CCC(=O)C=C1CC[C@@H]1[C@@H]2[C@@H](O)C[C@@]2(C)[C@H]1CC[C@]2(O)C(=O)COP(=O)(O)O	5%	/	7.6µM*	/	/	/
COC(=O)[C@@]12CCCCN1[C@H](c1ccc(-c3cc(C(C)=O)cs3)cc1)[C@H]1C(=O)N(C)C(=O)[C@H]12	?	-2%	2%	/	/	/
CCOC(=O)C1(C(C)(C)CC)CC(CSc2nc3ccccc3[nH]2)OC1=O (configuration not stated)	8.3µM*	-26%	-22%	-23%	2	-2
COc1ccc(CN(CC2CCC(C(=O)O)CC2)C(=S)Nc2cccc(C)c2)cc1 (configuration not stated)	-35%	-8%	-30%[1.15 µM]	/	12	2
CCCCNC(=O)Cn1cnc2sc(C)c(S(=O)(=O)N3CCN(c4ccccc4OC)CC3)c2c1=O	-1%	-2%	?	17%	-14	-6
COc1ccc(-n2nc(C(=O)NCC(=O)N3CCCCC3)c3ccccc3c2=O)c(OC)c1	21%	-3%	?	-16%	33	18*
Cc1ccc(C(C(=O)NC2CCCCC2)N(Cc2cccnc2)C(=O)C2COc3ccccc3O2)o1 (configuration not stated)	5.2µM*	7%	-3%	-36%	9	13
Cc1nn(Cc2ccc(F)cc2)c(Cl)c1/C=N/NC(=O)c1cccnc1	2%	7%	3%	-9%	22	5
Cc1ccc(/C=N/NC(=O)c2ccco2)cc1	150%	-3%	245%	-6%	37*	45*
O=C(O)c1ccccc1OCCOc1ccccc1	16%	7%	-15%	-58%	12	8
Cn1cc(Cl)c(C(=O)OCC(=O)Nc2ccc(S(N)(=O)=O)cc2)n1	1%	-6%	?	-3%	-8	-6
FC(F)(F)Oc1ccc(NC2=NCCCS2)cc1	27%	-2%	-14%	3%	39*	33*
O=C(Oc1ccc(Cl)c2cccnc12)c1ccco1	12µM*	-21%	74%	-5%	-8	23
Cc1ccc(S(=O)(=O)N(C)CC(=O)Nc2nnc(CC(C)C)s2)cc1	-4%	7%	21%	16%	-5	-1
COc1ccc(CN2CCN(C3CCC3)CC2CCO)c(F)c1 (configuration not stated)	2%	14%	54%	1%	-8	10
ClC1=C(Cl)C(Cl)(C2(Cl)C(Cl)=C(Cl)C(Cl)=C2Cl)C(Cl)=C1Cl	/	/	/	/	-21	-15
COCCNC(=S)N1CCN(S(C)(=O)=O)CC1	6%	1%	?	-1%	-1	9
Cc1ccc(C)c(NC(=O)c2nc(Cl)ccc2Cl)c1	36%	0%	50%	/	36	26*
Cc1cccc(OCC(=O)Nc2ncn[nH]2)c1C	84%	0%	108%	-1%	16	11*
C/C(=N/NC(=O)CNC(=O)c1cccs1)c1ccco1	77%	0%	61%	0%	51*	-3
CCOC(=O)N1CCN(C(=O)c2ccc3nc(N4CCCCC4)sc3c2)CC1	-3%	-9%	10µM*	-6%	18	14*
Cc1ccc(NC(=O)CCNS(=O)(=O)c2ccccc2)cc1S(=O)(=O)N1CCOCC1	?	-2%	?	/	/	/
COc1ccc(-c2c(C#Cc3ccsc3)c3cc(-c4ccc5[nH]ccc5c4)ccc3n2C)cc1	?	3%	?	/	/	/
O=C(C1CC1)N1N=C(c2ccncc2)CC1(O)C(F)(F)F (configuration not stated)	1%	0%	89%	2%	-4	5
SMILES	Pf growth 48h	SARS PLP yeast	Pf growth 96h	NS1 function inh	Shiga toxin inh	CHX counter
O=C(Cc1cccc(NC(=O)C2CCN(C(=O)C3CCCCC3)CC2)c1)Nc1cccc(C(=O)N2CCCC2)c1	13µM*	4%	10µM*	/	/	/
COc1ccc(C(C(=O)NC2CCCC2)N(Cc2ccccc2)C(=O)c2nsc(Cl)c2Cl)cc1 (configuration not stated)	?	-11%	?	1%	23	0
COc1ccc(C(=O)CSc2nnc(CN3CCCCC3)n2-c2ccc(F)cc2)cc1OC	-5%	-12%	-29%	0%	-16	-3
Cc1ccc(S(=O)(=O)Oc2ccc(/C=N/NC(=O)c3nn(C)cc3Cl)cc2)cc1	?	3%	?	-4%	21	9
C/C(=N/NS(=O)(=O)c1ccccc1)c1c[nH]c2ccccc12	17%	5%	?	-10%	-11	3
CC(=O)c1c(C)[nH]c(C(=O)CN2CCN(S(=O)(=O)c3ccccc3[N+](=O)[O-])CC2)c1C	?	8%	10µM*	/	/	/
Cc1cccc(C(C)C)c1NC(=O)COC(=O)CN1C(=O)C2CC=CCC2C1=O (configuration not stated)	?	-2%	24%	/	/	/
CC(=O)Nc1sc2c(c1C(c1ccncc1)N1CCOCC1)CCCC2 (configuration not stated)	4.7µM*	1%	8.3µM*	/	-5	1
COc1cc(SC)ccc1C(=O)Nc1cccc(C2OCCCO2)c1	47%	-3%	321%	/	71*	32*
COc1ccc(/C=C/C(=O)OCC(=O)NC2CCCC2)cc1	12%	-7%	34%	/	/	/
CNC(=O)c1ccccc1Sc1cccc2cccc(C(=O)O)c12	/	3%	26%	-2%	-9	-3
Cc1cccc(NC(=O)c2cc(=O)c3ccccc3o2)c1	22%	-2%	-19%	-8%	27	24*
CS/C(=C/[N+](=O)[O-])Nc1cccc2c1C(C)CC2(C)C (configuration not stated)	?	-5%	-54%	2%	18	1
O=C(COc1ccccc1)Nc1ccccc1NS(=O)(=O)c1cccs1	0%	3%	-2%	-48%	17	-2
Cc1ccc(C(=O)Nc2nnc(CC(=O)N/N=C/c3ccc(O)c(O)c3)s2)cc1	39%	0%	?	?	8	24*
Cc1nc(SCc2nc3c(C)cccc3[nH]2)c2oc3ccccc3c2n1	/	-1%	/	/	/	/
O=C(CNC(=O)c1ccco1)NCC(=O)OCc1ccc(C(=O)Oc2ccc(Cl)cc2)cc1	/	6%	?	2%	2	1
Cc1cc(C(=O)O)c(=O)[nH]c1C	35%	1%	2.6µM*	-5%	-3	1
